Data on 54 compounds can be found in PubChem BioAssay AID504329 (Southern Research Specialized Biocontainment Screening …, 2011).

Screen size: about 340,000 compounds; about 1,000 (0.29%) were called active. Cut-off read from the data, not from the text of the source: inconclusive = inhibition above about 27% without an active follow-up result; inactive = below that. Only a sample is shown. Entries with a potency or affinity are not part of this list.

A word on the inhibition: it is the relative decrease from the control value, in per cent.

A short description of this experiment: NS1A inhibition, H1N1 influenza, cell based functional assay (AID 504329). To be noted: percent inhibition, at 12.5 µM, hits give high values.
Take `CCOC(=O)C(NC(C)=O)(Nc1ccc(S(=O)(=O)Nc2nccs2)cc1)C(F)(F)F` (centres undefined): the inhibition is -7.42% (inactive).
For the compound `Cc1cccc(-n2c(O)c(C=Nc3cc(O)ccc3C)c3ccccc3c2=O)n1`, the inhibition is 3.61% (inactive).
Under `COc1cc(C2C(C(C)=O)=C(O)C(=O)N2CCN(C)C)ccc1O` (centres undefined) stands -16% (inactive).
The result for `O=C(COC(=O)c1n[nH]c(=O)c2ccccc12)NC1CCCCC1` reads -3.19% (inactive); that for `COc1cc(NC(=O)CSCc2ccc(Cl)cc2)c(C(=O)O)cc1OC`, -10.8% (inactive).
Consider `O=C(Cc1n[nH]c(=O)c2ccccc12)Nc1cc(Cl)ccc1-n1cncn1`, for which the inhibition is -5.46% (inactive).
Under `COc1ccc(C(=O)N/N=C/c2ccc(OC)c(COc3ccc(F)cc3)c2)cc1` stands -7.91% (inactive); under `COc1ccc(C(=O)N/N=C/c2ccc(OC)c(COc3ccccc3)c2)cc1`, -10.8% (inactive); under `CCC(CC)NC(=O)CO/N=C/c1ccc(Cl)cc1Cl`, 2.24% (inactive).
On to `O=C(O)C1C2C=CC(C2)C1C(=O)NCCCN1CCOCC1` (centres undefined), for which the inhibition was -16.9% (inactive).
`C[C@H](CO)N1C[C@H](C)[C@@H](CN(C)S(=O)(=O)c2cccs2)Oc2ccc(NC(=O)c3ccncc3)cc2C1=O`: the inhibition is -5.12% (inactive).
`CCN(CC)Cc1cc(C(=O)O)c(-c2ccccc2)o1`: the inhibition was -10.3% (inactive).
With `CCOC(=O)C1CCN(C2=C(NS(=O)(=O)c3ccc(Cl)cc3)C(=O)c3ccccc3C2=O)CC1`, the inhibition is -27.4% (inactive).
The result for `CCOC(=O)C1CCCN(c2nc3ccccc3nc2NS(=O)(=O)c2ccc(C)cc2)C1` (centres undefined) reads -25.9% (inactive).
For `CCN1CCN(C2=C(NS(=O)(=O)c3ccc(Br)cc3)C(=O)c3ccccc3C2=O)CC1`, the inhibition was 5.79% (inactive).
The result for `CC1CCCN(C2=C(NS(=O)(=O)c3ccc(Cl)cc3)C(=O)c3ccccc3C2=O)C1` (centres undefined) reads 3.15% (inactive); that for `NC(=O)C1CCN(C2=C(NS(=O)(=O)c3ccc(Cl)cc3)C(=O)c3ccccc3C2=O)CC1`, -27.5% (inactive); that for `NC(=O)C1CCN(C2=C(NS(=O)(=O)c3ccc(Br)cc3)C(=O)c3ccccc3C2=O)CC1`, 23.9% (inactive).
Under `CCOC(=O)C1CCN(C2=C(NS(=O)(=O)c3ccc(Br)cc3)C(=O)c3ccccc3C2=O)CC1` stands 27.6% (inactive); under `CC(=O)Nc1ccc(S(=O)(=O)NC2=C(N3CCN(C)CC3)C(=O)c3ccccc3C2=O)cc1`, 7.96% (inactive); under `CCCN(CC(=O)Nc1ccccc1C)C(=O)CCNC(=O)c1ccccc1Cl`, 0.78% (inactive).
On to `O=C(c1ccccc1)N1CCCC(C(=O)N2CCc3ccccc3C2)C1` (centres undefined), for which the inhibition was -4.42% (inactive).
For `Cc1ccc(C)c(NCc2n[nH]c(=S)n2-c2ccccc2)c1`, the inhibition is -0.26% (inactive).
`O=C(OC(C(=O)NCC1CCCO1)c1ccccn1)c1cccs1` (centres undefined): the inhibition was -1.32% (inactive).
The result for `COc1ccc(NC(=O)COC(=O)CN2C(=O)C3CCCCC3C2=O)cc1OC` (centres undefined) reads -0.56% (inactive); that for `CC(C)C[C@H](NC(=O)C1CCN(C(=O)[C@H](Cc2ccccc2)NC(=O)OC(C)(C)C)CC1)C(=O)O`, -7.8% (inactive).
As for `COC(=O)CCC(=O)N(CCN(Cc1ccccc1)C(=O)CCC(=O)OC)Cc1ccccc1`, the inhibition is 8.88% (inactive).
The result for `Cc1ccc(N=Nc2c(O)[nH]c(=O)[nH]c2=O)cc1S(=O)(=O)Nc1ccc(Br)cc1` reads 9.19% (inactive).
As for `CCc1ccc(NC(=O)CN(c2ccc(OC)cc2)S(=O)(=O)c2c(C)[nH]c(=O)[nH]c2=O)cc1`, the inhibition is 2.97% (inactive).
Under `CN1CCN(c2ccc(S(=O)(=O)N3CCCCC3)cc2NC(=O)COc2ccc(F)cc2)CC1` stands -7.14% (inactive); under `N#CC1=C(N)Oc2c(ccc3cccnc23)C1c1ccccc1` (centres undefined), 25.4% (inactive).
Consider `COC(=O)C1=C(C)OC(N)=C(C#N)C1c1cc2cc(C)ccc2nc1Cl` (centres undefined), for which the inhibition is 11.8% (inactive).
The result for `COc1ccc(C2C(C#N)=C(N)Oc3c2ccc2cccnc32)cc1OC` (centres undefined) reads -15.7% (inactive); that for `CCc1ccc(C2C(C#N)=C(N)Oc3cc(N)ccc32)cc1` (centres undefined), 0.13% (inactive); that for `CCOC(=O)C1=C(C)OC(N)=C(C#N)C1c1cc2cc(C)ccc2nc1N1CCCCC1` (centres undefined), -5.59% (inactive).
Take `C[n+]1cccc(C2C(C#N)=C(N)Oc3c2ccc2ccccc32)c1` (centres undefined): the inhibition is -17.7% (inactive).
Take `CC(=O)C1=C(C)OC(N)=C(C#N)C1c1cc2cccc(C)c2nc1Cl` (centres undefined): the inhibition was -6.22% (inactive).
The result for `COc1cc(C2C(C#N)=C(N)Oc3c2ccc2ccccc32)ccc1OCC(=O)Nc1ccc(C)cc1` (centres undefined) reads 1.8% (inactive); that for `CC(C)(C)c1ccc(CN(Cc2ccccc2)C(c2ccccn2)c2nnnn2C(C)(C)C)cc1` (centres undefined), 9.19% (inactive); that for `C[C@H](CO)N1C[C@H](C)[C@@H](CN(C)Cc2ccc(-c3ccccc3)cc2)Oc2c(NC(=O)Cc3ccccc3)cccc2C1=O`, 11.9% (inactive).
As to `CC(=O)Nc1ccc(Br)cc1C(=O)C(=O)O`, the inhibition is 2.32% (inactive).
`C=CCc1c(C)[nH]c(=O)[nH]c1=O`: the inhibition is -3.62% (inactive).
In the case of `Cc1noc(C)c1NC(=O)N(C)C[C@H]1Oc2ccc(NC(=O)NC(C)C)cc2C(=O)N([C@H](C)CO)C[C@@H]1C`, the inhibition is -14.8% (inactive).
Under `CCCn1c(N)c(C(=O)CSc2nnc3n2CCCCC3)c(=O)n(C)c1=O` stands -16.1% (inactive); under `CC(C)CNS(=O)(=O)c1cc(C(=O)OC2CCOC2=O)c(Cl)cc1Cl` (centres undefined), -8.56% (inactive); under `COc1ccccc1C(CNc1ncccc1[N+](=O)[O-])N(C)C` (centres undefined), -0.51% (inactive).
Under `COc1ccccc1CNc1ncccc1[N+](=O)[O-]` stands -1.95% (inactive).
For `CC(=O)c1ccc2c(c1)C1C(Cl)C(Sc3ccccc3[N+](=O)[O-])CC1C(c1ccccc1)N2` (centres undefined), the inhibition was -9.68% (inactive).
Turning to `CC(=O)c1ccc2c(c1)C1C(Cl)C(Sc3ccccc3[N+](=O)[O-])CC1C(C(=O)O)N2` (centres undefined), the inhibition was 27.9% (inactive).
`O=C(CN1CCN(C(=O)c2ccco2)CC1)Nc1ccccc1`: the inhibition is 0.71% (inactive).
Under `CN(C)c1nc2c(c(=O)[nH]c(=O)n2C)n1CCCc1ccccc1` stands -3.17% (inactive); under `CCc1cccc(CC)c1NC(=O)CN(CC(=O)O)CC(=O)O`, 5.31% (inactive).
Under `O=C(O)CP(=O)(O)O` stands -2.09% (inactive); under `Cn1c(=O)c2cc(S(=O)(=O)NC(C(=O)N3CCCCCC3)c3ccccc3)ccc2n(C)c1=O` (centres undefined), -3.38% (inactive).
